PubChem BioAssay AID720519 (National Center for Advancing Translational Sciences (NCATS), 2013)
Records with an inconclusive call do not appear. Entries that show only a call come without a potency. Calls of active or inactive are those of the source. Calls come from the whole dose curve; as a rule, active = well fitted activation curve with a large enough effect; inconclusive = small, poorly fitted or top-dose-only effect; inactive = flat fitted curve, though single readings scatter.

Test: qHTS for Inhibitors of Cell Surface uPA Generation: Confirmatory Assay for Cherry-picked Compounds
Conditions: cell surface uPA activity generation, qHTS confirmation; series mostly up to 115 µM
How it was run: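 RAW 264.7 cells at 4000/well, incubated overnight, then treated with compounds. After 24 h at 37 C, viability was read by ATPlite luminescence. An increase in signal indicates blocked uPA-dependent LF entry.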

Compound | Potency
COc1cc(NS(=O)(=O)c2ccc(NC(=S)NC(=O)COc3ccccc3OC)cc2)nc(OC)n1 | inactive
C[C@H]([C@H](O)c1ccccc1)N(C)C(=O)CN | inactive
COc1ccc2nc(SC(C)C(=O)NC3(C#N)CCCCC3)[nH]c2c1 (stereo not drawn) | inactive
COc1cccc(NC(=O)CSc2nc3ncc(Br)cc3[nH]2)c1 | inactive
COCCNC(=O)C(c1c[nH]c2ccccc12)N(C(=O)c1snc(C(N)=O)c1N)c1cccc(OC)c1 (stereo not drawn) | inactive
COc1ccc(C(=O)NCCOC(C)C)cc1OC1CCN(C(C)=O)CC1 | inactive
C/C(=N\NC(=O)c1cccc([N+](=O)[O-])c1)c1cccnc1 | inactive
COc1ccc2c(ccn2S(=O)(=O)c2ccccc2)c1 | inactive
Cc1ccc([C@H]2C(C(=O)O)=CC[C@@H](c3cccc(C)c3)N2S(=O)(=O)c2ccc(C)cc2)cc1 | inactive
Cc1cc(C)n(C(=O)c2cccc([N+](=O)[O-])c2)n1 | inactive
O=C(Nc1ccnn1C1CCN(CCCC2CCCC2)CC1)c1ccccc1 | inactive
Cn1c(=O)n(CC(=O)O)c(=O)c2c1nc1n2CCCN1CCc1ccccc1 | inactive
COc1cc(CNCCc2ccccc2)cc(Br)c1OCC(=O)Nc1ccccc1C | inactive
O=C(O)C(Nc1nc(C(F)(F)F)nc2ccccc12)c1ccccc1 (stereo not drawn) | inactive
COc1ccc(-c2cc3nc(C)cc(-c4ccc(OC)cc4)n3n2)cc1 | inactive
Cc1nc2ncccn2c1-c1csc(Nc2ccc(S(N)(=O)=O)cc2)n1 | inactive
O=C(CSc1ccc(Cl)cc1)N1CCCC1 | inactive
COC(=O)C(CCSC)NC(=O)Cn1ncc2c(=O)oc3ccccc3c21 (stereo not drawn) | inactive
Cc1c(NC(=O)C(C)OC(=O)CCC2CCCC2)c(=O)n(-c2ccccc2)n1C (stereo not drawn) | inactive

Compound | Potency
CN(c1ccccc1)S(=O)(=O)c1ccc(C(=O)Nc2nnc(C3CC3)o2)cc1 | inactive
COc1ccc(-c2cc3nc(-c4ccccc4)cc(N4CCCC(O)C4)n3n2)cc1 (stereo not drawn) | inactive
CN(CCO)c1ccc(C(C(=O)c2ccccc2)c2ccc(N(C)CCO)cc2)cc1 | inactive
CC(C)C(=O)Nc1nnc(SCc2cccc(F)c2)s1 | inactive
Cc1ccc(NS(=O)(=O)c2c(C)nc3sccn3c2=O)c(C)c1 | inactive
COc1ccccc1-c1ccc(SCC(=O)NCCc2ccccc2)nn1 | inactive
CCc1ccccc1N(CC(=O)N1CCCC1)S(C)(=O)=O | inactive
C=CCn1c(SCc2ccc(C(=O)NCCO)cc2)nc2ccccc2c1=O | inactive
O=[N+]([O-])c1cccc(-c2noc(-c3cccs3)n2)c1 | inactive
CCN(c1ccccc1)S(=O)(=O)c1ccc(NC(=O)c2ccco2)cc1 | inactive
CCOC(=O)C1CCN(S(=O)(=O)c2c[nH]c(=O)[nH]c2=O)CC1 | inactive
COCC(=O)N1CCC(n2nccc2NC(=O)c2ccccc2OC)CC1 | inactive
COc1ccccc1N1CCN(C2CC(=O)N(c3ccccc3)C2=O)CC1 (stereo not drawn) | inactive
COc1ccc([C@H]2[C@H](C(=O)OC(C)(C)C)N3N=Cc4ccccc4C3C23C(=O)c2ccccc2C3=O)cc1OC (stereo partly drawn) | inactive
COc1ccc(C(=O)OCC(=O)N(C)C2CCS(=O)(=O)C2)cc1S(=O)(=O)N(C)Cc1ccccc1 (stereo not drawn) | inactive
COc1ccc(C2=C/C(=C\c3ccccc3OC(C)=O)C(=O)O2)cc1 | inactive
Cc1ccc(-c2nc(CS(=O)(=O)CC(=O)NCc3cccc(F)c3)c(C)o2)cc1 | inactive
CN1CC[C@]23c4ccccc4N[C@H]1[C@]21CCN(C)[C@H]3Nc2ccccc21 | inactive
COc1ccc(N(CN2C(=O)c3ccccc3C2=O)C(=O)C(C)C)cc1 | inactive
